{"source": "PubChem BioAssay AID1220", "about": "(Sanford-Burnham Center for Chemical Genomics, 2008)", "note": "Screen size: about 190,000 compounds; about 1,300 (0.68%) were called active. This excerpt belongs to a sample that is enriched for actives. Values without a mark were called inactive. Rule as the data show it: active = inhibition above about 50%; inactive = the rest.", "data": [{"target": "Mannose-6-phosphate isomerase (Homo sapiens) (UniProt P34949)", "sequence (P34949 whole entry, looked up)": "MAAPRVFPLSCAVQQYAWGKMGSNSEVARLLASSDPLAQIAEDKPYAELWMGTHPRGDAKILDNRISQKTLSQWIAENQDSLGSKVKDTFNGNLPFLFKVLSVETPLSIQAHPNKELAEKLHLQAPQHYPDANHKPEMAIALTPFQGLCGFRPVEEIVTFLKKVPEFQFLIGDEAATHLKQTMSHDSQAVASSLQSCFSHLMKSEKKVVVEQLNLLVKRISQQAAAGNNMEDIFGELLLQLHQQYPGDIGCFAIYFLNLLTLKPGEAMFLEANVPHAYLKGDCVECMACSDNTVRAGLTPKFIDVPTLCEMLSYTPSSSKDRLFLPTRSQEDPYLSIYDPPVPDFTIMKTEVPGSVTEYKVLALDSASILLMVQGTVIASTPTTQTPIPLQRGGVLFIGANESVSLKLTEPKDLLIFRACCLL", "test": "MPI inhibition at elevated mannose 6-phosphate – biochemical, fluorescence intensity, high mannose 6-phosphate, primary screen (AID 1220)", "conditions": "recombinant PMI enzyme, coupled fluorescence intensity; at 20 µM; active compounds read high", "values": [{"molecule": "CCn1c(/C=N/c2nc3ccccc3n2C)nc2ccccc21", "inhibition": "33.8%"}, {"molecule": "Cc1nn(-c2ccccc2)c(C)c1/C=C/C(=O)OCC(=O)NC1CCS(=O)(=O)C1", "note": "(stereo unspecified)", "inhibition": "-6.3%"}, {"molecule": "COc1ccc2c(c1)Cc1sc(NC(=O)c3ccccc3)nc1-2", "inhibition": "-13.1%"}, {"molecule": "CCOc1cc(NC(=S)NCCCOC)c(OCC)cc1NC(=O)c1ccco1", "inhibition": "50.7% (active)"}, {"molecule": "CCOC(=O)Nc1sc2c(c1C(N)=O)CCC(C)C2", "note": "(stereo unspecified)", "inhibition": "-7.3%"}, {"molecule": "N#CC1=C(N)N(c2ccccc2)C2=C(C(=O)CCC2)C1c1ccsc1", "note": "(stereo unspecified)", "inhibition": "27.6%"}, {"molecule": "O=C(NCCN1CCCCC1)c1cc(OCC(F)(F)F)ccc1OCC(F)(F)F", "inhibition": "7.9%"}, {"molecule": "CN(C)N1C(N)=C(C#N)C(c2ccccc2)C2=C1CCCC2=O", "note": "(stereo unspecified)", "inhibition": "42.1%"}, {"molecule": "COC(=O)Cc1ccc2oc(-c3cccnc3)nc2c1", "inhibition": "1.9%"}, {"molecule": "Cc1nnc(Sc2nc3c(c(=O)n(C)c(=O)n3C)n2Cc2ccc(Cl)cc2)s1", "inhibition": "7.9%"}, {"molecule": "Cc1cnc(C(=O)OCC(=O)N2CCN(C(=O)c3ccco3)CC2)cn1", "inhibition": "6.1%"}, {"molecule": "CN(C)c1ccc2c(c1)OC(N)=C(C#N)C2c1cccc(F)c1", "note": "(stereo unspecified)", "inhibition": "25.2%"}, {"molecule": "CSc1ccc(CN2CCN(Cc3ccc([N+](=O)[O-])cc3)CC2)cc1", "inhibition": "4%"}, {"molecule": "CCOc1ccc(/C=C/[N+](=O)[O-])c2ccccc12", "inhibition": "55.6% (active)"}, {"molecule": "COC(=O)c1c(NC(=O)CN2C(=O)c3ccccc3C2=O)sc(Cc2ccc3c(c2)OCO3)c1C", "inhibition": "1.6%"}, {"molecule": "O=C1c2ccccc2-c2onc3ccc(N4CCCC4)c1c23", "inhibition": "62.6% (active)"}, {"molecule": "c1ccc2c(CCNc3ncnc4nc[nH]c34)cccc2c1", "inhibition": "10%"}, {"molecule": "CCCC1CCC(=NNC(=O)OC(C)(C)C)CC1", "note": "(stereo unspecified)", "inhibition": "2.1%"}, {"molecule": "COCCn1c(C)cc(C(=O)COc2ccc(C)nc2[N+](=O)[O-])c1C", "inhibition": "51.6% (active)"}, {"molecule": "COc1ccc(N=CC2=C(O)c3ccccc3C2=O)cc1", "inhibition": "5.6%"}, {"molecule": "CN1C(=O)CC(Nc2cccc3cccc(N)c23)C1=O", "note": "(stereo unspecified)", "inhibition": "49.7%"}, {"molecule": "O=C(CCN1C(=O)COc2ccccc21)NCCC1=CCCCC1", "inhibition": "19.9%"}, {"molecule": "COC(=O)CCC/C=C1/SCC(NC(=O)c2ccccc2)/C1=N/O", "note": "(stereo unspecified)", "inhibition": "-7.4%"}, {"molecule": "COc1cc(N2CCCC2)c(OC)cc1/C=C(/C#N)c1ccc(F)cc1", "inhibition": "54.8% (active)"}, {"molecule": "Cc1ccc(S(=O)(=O)c2c(N)n(CCC(C)C)c3nc4ccccc4nc23)cc1", "inhibition": "1.8%"}, {"molecule": "CCOc1ccc(S(=O)(=O)Nc2ccc(O)c(Sc3ncn[nH]3)c2)cc1", "inhibition": "2.5%"}, {"molecule": "Cc1cccc(-c2nc(CS(=O)CC(=O)N3CCCCC3)c(C)o2)c1", "note": "(stereo unspecified)", "inhibition": "5.1%"}, {"molecule": "COc1ccc(C2=NN(c3nc(C)cc(C)n3)C(=O)C2)cc1", "inhibition": "51.6% (active)"}, {"molecule": "c1ccc2c(c1)ccc1ncccc12", "inhibition": "-5.5%"}, {"molecule": "CCOc1cc(/C=C2\\C(=O)N(Cc3ccco3)C(C)=C2C(=O)OC)ccc1O", "inhibition": "68.2% (active)"}, {"molecule": "COC(=O)c1cccc(NC(=S)N2CCOCC2)c1", "inhibition": "52.1% (active)"}, {"molecule": "CN1CCN(c2nc(-c3ccc(Cl)s3)cs2)CC1", "inhibition": "-4.8%"}, {"molecule": "CC1CCCCC1N1CCN(C(=O)c2cccc(F)c2)CC1", "note": "(stereo unspecified)", "inhibition": "-10.5%"}, {"molecule": "c1ccc(COc2ccc(OCCN3CCCC3)cc2)cc1", "inhibition": "16.3%"}, {"molecule": "CCOC(=O)c1c(C)[nH]c(C)c1C(=O)COC(=O)c1ccc(Cl)c(S(N)(=O)=O)c1", "inhibition": "-8.6%"}, {"molecule": "CC(C)C(=O)Nc1ccc2nn(-c3ccccc3)nc2c1", "inhibition": "-0.5%"}, {"molecule": "CC(=O)Oc1ccc2c(C)cc(=O)oc2c1", "inhibition": "2%"}, {"molecule": "COc1ccccc1OC(C)c1nnc(SCC(=O)Nc2c(C)n(C)n(-c3ccccc3)c2=O)n1-c1ccccc1", "note": "(stereo unspecified)", "inhibition": "6.4%"}, {"molecule": "O=C1OCC(CO)(CO)N=C1NNc1cc(Cl)ccc1Cl", "inhibition": "-81.3%"}, {"molecule": "c1ccc2c(-n3cccn3)cccc2c1", "inhibition": "-0.8%"}, {"molecule": "Nc1nc2c(s1)COc1ccccc1-2", "inhibition": "11.1%"}, {"molecule": "CCN(CC)c1ccc(C=Nc2ccccc2)c(O)c1", "inhibition": "61.8% (active)"}, {"molecule": "COc1ccc(S(=O)(=O)N2CCOC2CNC(=O)C(=O)NCCc2ccc(OC)c(OC)c2)cc1C", "note": "(stereo unspecified)", "inhibition": "52.2% (active)"}, {"molecule": "Oc1c(Br)cc(Cl)cc1C=Nc1ccc(N2CCOCC2)cc1", "inhibition": "51.8% (active)"}, {"molecule": "COc1ccc(C(=O)Nc2nc3ccc(S(C)(=O)=O)cc3s2)cc1OC", "inhibition": "7.7%"}, {"molecule": "O=C(Cc1ccccc1)N/N=C/c1cccs1", "inhibition": "4.5%"}, {"molecule": "CC[n+]1ccc(C)c2cc(P(=O)(c3ccccc3)c3ccccc3)ccc21", "inhibition": "18.4%"}, {"molecule": "COc1ccc(C2CC(c3ccc(OC)cc3)n3nc(NC(=O)c4ccco4)nc3N2)cc1", "note": "(stereo unspecified)", "inhibition": "3.4%"}, {"molecule": "COc1cccc2c1OCC(C(=O)OCc1cccnc1)=C2", "inhibition": "3.9%"}, {"molecule": "COCc1cc(C)nc(N/N=C/c2ccc(-c3cc(C(=O)O)ccc3Cl)o2)c1C#N", "inhibition": "-8.6%"}, {"molecule": "COCc1cc(C)nc(N/N=C/c2ccc(-c3ccc(Cl)cc3[N+](=O)[O-])o2)c1C#N", "inhibition": "55.9% (active)"}, {"molecule": "COCc1cc(C)nc(N/N=C/c2ccc(-c3ccc(C(=O)O)c(Cl)c3)o2)c1C#N", "inhibition": "-2.9%"}, {"molecule": "O=C1CCc2cc(S(=O)(=O)NC(C(=O)N3CCN(c4ccccn4)CC3)c3ccccc3)ccc2N1", "note": "(stereo unspecified)", "inhibition": "-3.8%"}, {"molecule": "CNCC/C=C1/c2ccccc2CSc2ccccc21", "inhibition": "14.2%"}, {"molecule": "COc1ccc(N2CCC(CNC(=O)Nc3ccc(Cl)cc3)C2)cc1", "note": "(stereo unspecified)", "inhibition": "46.2%"}, {"molecule": "COc1ccc(N2CCC(CNC(=O)Nc3ccc(OC)cc3OC)C2)cc1", "note": "(stereo unspecified)", "inhibition": "55.7% (active)"}, {"molecule": "COc1ccc(NC(=O)NCc2ccncc2)c(OC)c1", "inhibition": "3.6%"}, {"molecule": "COc1ccc(N2CCC(CNC(=O)Nc3ccc(C)c(C)c3)C2)cc1", "note": "(stereo unspecified)", "inhibition": "52.6% (active)"}, {"molecule": "CCNC(=O)Nc1ccc(OC)cc1OC", "inhibition": "-3.8%"}, {"molecule": "CCOc1ccc(NC(=O)NCC2CCN(c3ccc(OC)cc3)C2)cc1", "note": "(stereo unspecified)", "inhibition": "22.5%"}, {"molecule": "CCSc1nnc(NC(=O)C(C)(C)C)s1", "inhibition": "2%"}, {"molecule": "CCO[C@@H]1OC(C(=O)NCc2ccccc2)=C[C@H](C2CC2)[C@H]1CCCO", "inhibition": "-7.4%"}, {"molecule": "Cc1nc(N)[nH]c(=O)c1CCC(=O)OCC(C)C", "inhibition": "-23.1%"}, {"molecule": "Nc1c([N+](=O)[O-])c(=O)sc2ccccc12", "inhibition": "-0.6%"}, {"molecule": "Nc1ccc2nc(-c3ccccc3)sc2c1", "inhibition": "26.8%"}, {"molecule": "Nc1ccc2c(c1)sc1ccccc12", "inhibition": "55.2% (active)"}, {"molecule": "Cc1c(C(=O)NCCc2ccc(S(N)(=O)=O)cc2)cccc1[N+](=O)[O-]", "inhibition": "-0.5%"}, {"molecule": "CCCN1C/C(=C/c2cccc([N+](=O)[O-])c2)C(=O)/C(=C/c2cccc([N+](=O)[O-])c2)C1", "inhibition": "-2.8%"}, {"molecule": "COc1ccc2ccccc2c1C1CC(=O)N2CN(Cc3ccco3)CSC2=C1C#N", "note": "(stereo unspecified)", "inhibition": "62.9% (active)"}, {"molecule": "N#CC1=C2SCN(Cc3ccco3)CN2C(=O)CC1c1cccc2ccccc12", "note": "(stereo unspecified)", "inhibition": "68.8% (active)"}, {"molecule": "COc1ccc(N2CSC3=C(C#N)C(c4cccc(OC)c4OC)CC(=O)N3C2)cc1", "note": "(stereo unspecified)", "inhibition": "-24.3%"}, {"molecule": "N#CC1=C2SCN(Cc3ccco3)CN2C(=O)CC1c1ccccc1F", "note": "(stereo unspecified)", "inhibition": "15%"}, {"molecule": "Cc1ccc(/C=C/C(=O)O)cc1S(=O)(=O)NCCCC(=O)O", "inhibition": "0.6%"}, {"molecule": "O=C(CCN1C(=O)C2C3C=CC(C3)C2C1=O)N1CCN(c2ccc([N+](=O)[O-])cc2)CC1", "note": "(stereo unspecified)", "inhibition": "21.6%"}, {"molecule": "CCC(=O)Nc1nc2nc(-c3ccccc3)cc(-c3ccccc3)n2n1", "inhibition": "0.3%"}, {"molecule": "Cc1ccc(O)c(NC(=S)NC(=O)/C=C/c2ccco2)c1", "inhibition": "-3.9%"}, {"molecule": "Cc1cc(=O)oc2cc(OCc3ccc(C(=O)N4CCN(c5ccccc5)CC4)cc3)ccc12", "inhibition": "10.2%"}, {"molecule": "CCC(C)NC(=O)CNC(=S)N(Cc1ccccc1F)C1CCCCC1", "note": "(stereo unspecified)", "inhibition": "6.1%"}, {"molecule": "COc1ccc(NC(=O)CSc2nnc(-c3cccnc3)n2Cc2ccco2)c(OC)c1", "inhibition": "8%"}, {"molecule": "c1ccc(OCCN2CCN(Cc3nc(-c4ccc5c(c4)OCO5)no3)CC2)cc1", "inhibition": "-4.3%"}, {"molecule": "CC(=O)Nc1ccc(NC(=O)CC2Nc3cccc4cccc(c34)NC2=O)cc1", "note": "(stereo unspecified)", "inhibition": "-5.1%"}, {"molecule": "O=C(CC1Nc2cccc3cccc(c23)NC1=O)Nc1ccc(F)cc1", "note": "(stereo unspecified)", "inhibition": "54% (active)"}, {"molecule": "O=C(CC1Nc2cccc3cccc(c23)NC1=O)Nc1ccccc1", "note": "(stereo unspecified)", "inhibition": "39%"}, {"molecule": "Brc1ccc(/C=N/c2nc3ccccc3n2CCN2CCOCC2)cc1", "inhibition": "9.4%"}, {"molecule": "C=CCn1c(=NC(=O)c2ccc(S(=O)(=O)N3CCc4ccccc4C3)cc2)sc2cc(S(N)(=O)=O)ccc21", "inhibition": "1.8%"}, {"molecule": "C=CCn1c(=NC(=O)c2ccc(S(=O)(=O)N3CCCc4ccccc43)cc2)sc2cc(S(N)(=O)=O)ccc21", "inhibition": "59.2% (active)"}, {"molecule": "C#CCn1c(=NC(=O)c2ccc(S(=O)(=O)N3CCCc4ccccc43)cc2)sc2cc(S(N)(=O)=O)ccc21", "inhibition": "20.9%"}, {"molecule": "N/C(=N\\OC(=O)Oc1ccccc1)c1cccc([N+](=O)[O-])c1", "inhibition": "-8.6%"}, {"molecule": "CCOC(=O)c1cc(NC(=O)Nc2ccccc2OC)c(C)nc1C", "inhibition": "6%"}, {"molecule": "CCCCCn1c(N)c(-c2nc3ccccc3o2)c2c([N+](=O)[O-])nn(C)c(=O)c21", "inhibition": "-0.9%"}, {"molecule": "Cc1noc2ncnc(Oc3ccccc3Cl)c12", "inhibition": "0%"}, {"molecule": "COc1cccc(CN(C)C(=S)Nc2cccc(C)c2)c1", "inhibition": "0.1%"}, {"molecule": "O=C(CNc1ccc2ccccc2c1)N/N=C/c1cc2ccccc2nc1Cl", "inhibition": "67.5% (active)"}, {"molecule": "Cc1ccc(NCC(=O)N/N=C\\c2ccc([N+](=O)[O-])o2)cc1", "inhibition": "-1.6%"}, {"molecule": "Cc1ccccc1OCC(=O)N/N=C/c1cc2ccccc2nc1Cl", "inhibition": "9.1%"}, {"molecule": "O=C(COc1cccc(Cl)c1)N/N=C\\c1cc2ccccc2nc1Cl", "inhibition": "-3.2%"}, {"molecule": "O=C(CN1CCCCC1)N/N=C/c1cc2ccccc2nc1Cl", "inhibition": "-10.7%"}, {"molecule": "O=C(CN1CCOCC1)N/N=C/c1cc2ccccc2nc1Cl", "inhibition": "15.9%"}, {"molecule": "Cc1ccc(NCC(=O)N/N=C/c2cc3ccccc3nc2Cl)cc1", "inhibition": "57.6% (active)"}, {"molecule": "Cc1ccc(NCC(=O)N/N=C/c2cc(O)ccc2[N+](=O)[O-])cc1", "inhibition": "57.6% (active)"}, {"molecule": "Cc1ccc(NCC(=O)N/N=C\\c2cccc(O)c2)cc1", "inhibition": "18.7%"}]}]}
